Experimental findings from PubChem BioAssay AID720565 (National Center for Advancing Translational Sciences (NCATS), 2013) are described below.

“And” between values parts separate entries of the source, which are not always exact repeats. Equal values may be shown once. Inconclusive results are not listed. Unmarked numbers belong to inactive results. The source made the active and inactive calls. The call rests on the fitted dose curve; in most records, active means well fitted activation curve with a large enough effect; inconclusive means small, poorly fitted or top-dose-only effect; inactive means no such curve, though single readings can be large or run the other way.
Potency means the concentration at half of the fitted maximal effect.

The assay is described as follows: qHTS for small molecules that induce genotoxicity in ELG1 expressing cells: Confirmatory Assay for Cherry-picked Compounds. Further: nearly all actives have a fitted effect of over 35% in size. On activation: % of control where 0% means no effect. The following applies: ELG1-luciferase reporter cells, luminescence, 16 h; series mostly up to 46.1 µM; activation: at the top concentration. The text has this:
Cancer cells divide rapidly compared to normal cells in the body. During cell division, cancer cells need to duplicate their genome by DNA replication. The failure of genome duplication leads to cancer cells' death. Therefore, inhibitors of DNA replication could specifically kill cancer cells. Based on this concept, many chemotherapeutic agents were developed and have been used to treat cancer patients. However, there are a limited number of agents available in the clinical setting, and some of those that do exist have low efficacy and severe side effects. Therefore, if we can find the compounds that effectively block DNA replication either by directly damaging DNA or by inhibiting other cellular mechanisms, the options for cancer treatment will be broadened. We developed a quantitative high-throughput ELG1-luciferase reporter gene assay. Since the level of human ELG1 protein is enhanced in response to genetic stresses, increases in luciferase activity can be used to identify compounds that cause genetic stress. The data herein is the result of the confirmation assay against the cherry picked compounds selected from the primary qHTS (AID 504466). Activation is the desired outcome for this assay. NIH Chemical Genomics Center [NCGC] NIH Molecular Libraries Probe Centers Network [MLPCN] MLPCN Grant: MH092164 Assay Provider: Kyungjae Myung, National Human Genome Research Institute, NIH
For genotoxicity screening, 2,000 cells/ well (5 uL volume) were dispensed into white, solid-bottom 1536-well plates using a solenoid-based dispenser. Following transfer of 23 nL compound or DMSO vehicle by a pin tool, the plates were incubated 16 hr at 37 C, 5% CO2. Five microliter of ONE-Glo reagent (Promega) was then added to each plate. The assay plates were incubated for 30 min at room temperature followed by quantification of the luciferase activity using the PerkinElmer ViewLux CCD-based plate reader.
A general note: qHTS replaces the single test concentration by a dilution series.
In the case of `CC(C)CN(C)c1ccc(/C=C2\C=Cc3ccccc32)cc1`, the Potency was 14.1 µM (active).

On to `Oc1ccccc1-c1cc(-c2ccccc2)n[nH]1`, for which the Potency was 2.23 µM (active). For `O=C(CSc1ncnc2sccc12)N1CCCCC1`, the Potency is 15.8 µM (active). The same measure, in the same setting: in the case of `c1nc(CCO[C@H]2CCCCO2)cc2cc3c(cc12)OCO3` it was 0.281 µM (active). Still for that read-out and setting: with `COc1ccc(-c2cc3cc(F)ccc3cn2)cc1` the figure was 2.23 µM (active); with `CC(C)C(=O)SCCCCCCC(=O)Nc1nc(-c2ccccc2)cs1`, 12.5 µM (active). The same measure, in the same setting: in the case of `COc1cccc2oc(-c3ccccc3)cc(=O)c12` it was 4.45 µM (active). Regarding `CN(C)c1ccc(/C=C/c2ccnc3ccc(F)cc23)cc1`, the Potency is 0.354 µM (active). The same measure, in the same setting: with `CCOC(=O)c1cc(-c2cc(OC)c(OC)c(OC)c2)nc2c1c(=O)[nH]c(=O)n2Cc1ccccc1` the figure was 25 µM (active); with `ICC[n+]1csc2ccccc21`, 14.1 µM (active). On the same count and under the same terms, in the case of `COc1ccc(OCC(=O)Nc2ccc(-c3nc4cc(C)c(C)cc4o3)cc2)cc1` it was 813 nM (active) and 1.12 µM (active); in that of `Clc1ccc(-c2cnnc(-c3ccccn3)n2)cc1`, 14.1 µM (active). Still for that read-out and setting: in the case of `O=C(N[C@H]1/C=C\[C@@H](O)CCCC1)OCc1ccccc1` it was 9.96 µM (active); in that of `Cc1cc(C(=O)Nc2ccc(Br)cn2)sc1C`, 2.5 µM (active); in that of `COc1cccc(/C=C/c2cnc3ccccc3n2)c1OC`, 0.397 µM (active).

As for `O=C(NCc1cccs1)c1cc(-c2ccccc2)on1`, the Potency was 11.5 µM (active) and 7.06 µM (active).

Consider `COc1cccc([C@@H]2Oc3ccc(OC)cc3C(=O)[C@H]2OC(=O)NS(=O)(=O)c2ccc(C)cc2)c1`, for which the Potency was 15.8 µM (active). On the same count and under the same terms, with `CN(C)c1ccc(/C=C2\CCc3ccccc32)cc1` the figure was 1.58 µM (active); with `CCC1CCCCN1CCCNC(=O)c1ccc2nc(N3CCC(C)CC3)sc2c1` (stereo not given), 0.0706 µM (active). `O=C(Cc1ccc(OCCCc2ccccc2)cc1)NO`: the Potency was 15.8 µM (active).

`CC(=O)Nc1ccc(SCC(=O)c2cc(C)n(Cc3cccs3)c2C)cc1`: the Potency is 1.12 µM (active). Consider `COc1ccccc1/C=C/c1nc2ccccc2s1`, for which the Potency is 3.97 µM (active).

Consider `Cc1ccc2c(c1)sc1nc(=O)n(-c3ccccc3)c(=O)n12`, for which the Potency is 3.54 µM (active).

Turning to `CN(C)c1ccc(N=Nc2ccc(/C=C/c3ccnc4ccccc34)cc2)cc1`, the Potency is 4.45 µM (active).

For `N#Cc1cc2cc3c(cc2nc1SCC(=O)N1CCOCC1)OCCO3`, the Potency is 0.889 µM (active). As to `O=C(CSc1nnc(Cc2ccccc2)o1)Nc1ccc(Br)cn1`, the “activation” value is -11.1%.

With `Cc1ccc(C(=O)NN=CC(=O)c2ccccc2)c(C)c1`, the Potency is 6.28 µM (active). Same read-out and setting: in the case of `Cc1cc(C)c(C#N)c(SCC(=O)Nc2cc(C)on2)n1` it was 4.99 µM (active). Same read-out and setting: with `O=C(CSc1nnc(-c2ccc(O)cc2)o1)Nc1ccccc1` the figure was 5 µM (active).

In the case of `CCCC(=O)Oc1ccc2[nH]c(C(=O)c3cc4ccccc4[nH]3)cc2c1`, the Potency is 6.28 µM (active). In the case of `O=C(CSCC(=O)N1CCN(c2ccccc2)CC1)Nc1nc(-c2ccc(Cl)s2)cs1`, the “activation” value was -28.8%. On the same count and under the same terms, in the case of `O=C1CCc2cc(NS(=O)(=O)c3ccccc3)cc3c2N1CCC3` it was 12.5%. Regarding `CCOC(=O)N1CCN(C(=O)CSCC(=O)Nc2nc(-c3ccccc3)cs2)CC1`, the “activation” value is -28.1%. As to `O=S(=O)(c1c(F)cccc1F)N1CCN(S(=O)(=O)c2c(F)cccc2F)CC1`, the Potency is 15.8 µM (active). As to `COc1ccc(-c2coc3cc(O)cc(O)c3c2=O)cc1`, the Potency is 9.96 µM (active).

For `CCCCCn1ncc2c3sc(C)cc3n(C)c2c1=O`, the Potency is 12.5 µM (active). `Cc1ccc(OCC(=O)Nc2ccc(-c3nc4ncccc4o3)cc2)cc1`: the Potency is 28.1 µM (active).

In the case of `CS(=O)c1ccc(/C=C2\C=Cc3ccccc32)cc1` (stereo not given), the Potency is 1.26 µM (active). Turning to `CCOc1ccc2oc(C(=O)Nc3nccs3)c(C)c2c1`, the Potency was 2.23 µM (active). On the same count and under the same terms, in the case of `Cc1cc(C(=O)COC(=O)C2=COCCO2)c(C)n1-c1ccccc1` it was 0.25 µM (active).
